Source: PubChem BioAssay (Tox21)
Inconclusive results are not listed. Where a call stands in place of a potency, no number is given. Active and inactive are the calls of the source. Calls come from the whole dose curve.

Target: Beta-2 adrenergic receptor (Homo sapiens) (UniProt P07550)
Assay: Adrenergic beta2 receptor (ADRB2) small molecule agonists, cell-based qHTS assay (AID 1963593);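 note: CHO cells stably overexpressing human ADRB2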
Procedure, shortened: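 CHO cells stably over-expressing ADRB2 were plated overnight at 37C, then dosed with compounds plus a stimulation mix containing 100uM IBMX and 25uM Ro-20-1724 for 0.5hr at room temperature. cAMP was measured by HTRF competition, 1hr.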

Sequence of Beta-2 adrenergic receptor (Homo sapiens) (P07550 whole entry, looked up): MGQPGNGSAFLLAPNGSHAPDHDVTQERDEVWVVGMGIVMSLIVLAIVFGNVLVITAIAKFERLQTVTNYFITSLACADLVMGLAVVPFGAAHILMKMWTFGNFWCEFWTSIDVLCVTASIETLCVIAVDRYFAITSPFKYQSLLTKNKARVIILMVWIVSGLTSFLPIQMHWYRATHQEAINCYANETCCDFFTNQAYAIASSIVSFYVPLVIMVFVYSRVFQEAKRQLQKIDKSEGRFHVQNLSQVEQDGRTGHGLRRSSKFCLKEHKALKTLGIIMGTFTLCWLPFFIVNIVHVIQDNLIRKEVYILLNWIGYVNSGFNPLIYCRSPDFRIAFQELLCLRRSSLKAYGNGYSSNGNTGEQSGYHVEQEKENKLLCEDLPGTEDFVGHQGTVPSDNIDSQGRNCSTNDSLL

SMILES | Potency
O=C(Nc1cccc(C2=NCCN2)c1)Nc1cccc(C2=NCCN2)c1 | inactive
CC1=CP(=O)(c2ccccc2)CC1 (stereo unspecified) | inactive
C=C(C)C(=O)OCC(O)CO (stereo unspecified) | inactive
O=C(O)C(=O)Cc1c[nH]c2ccccc12 | inactive
O=S(=O)(O)c1ccc(O)c2ncccc12 | inactive
CCN(CC)CCOc1ccccc1C(=O)CCc1ccccc1 | inactive
CCOC(=O)C(Br)c1ccccc1 (stereo unspecified) | inactive
NS(=O)(=O)c1ccc(Cl)c(S(N)(=O)=O)c1 | inactive
CC(C)(Oc1ccc(Cl)cc1)C(=O)OCCCOC(=O)C(C)(C)Oc1ccc(Cl)cc1 | inactive
CCCCCCOC(=O)C(C)C | inactive
CCOC(=O)CCC(=O)OCC | inactive
CC/C=C\CC/C=C/C(OCC)OCC | inactive
CCCCC(CC)COC(=O)CC#N (stereo unspecified) | inactive
O=S(O)O | inactive
CC(C)(C)c1n[nH]c(=S)n(N)c1=O | inactive
CCOC(=O)c1cccnc1 | inactive
